Peg3 prom inh-1 = reduces Peg3 promoter-driven luciferase expression in HeLa | HeLa PEG-Prom luciferase reporter, luminescence, overnight | 1.7% of 360,000 active | inhibition, % at 20 µM | AID 588405;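 active = inhibition of at least 50% at 20 µM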
KKLEB tox = counter-screen for CF NF-kB inhibitors: cytotoxicity | KKLEB CF airway cells viability, ATPlite luminescence, overnight; hits give low values; cells stimulated with P. aeruginosa culture filtrate | activity change (cytotoxicity), % at 5 µM | 0.36% of 360,000 active | AID 602141;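 active = corrected activity change at or below -50% at 5 µM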
TROY NFkB inh = TROY signaling inhibition; inhibition, % at 10 µM; AID 1347056; 0.98% of 360,000 active; Q293 LMP1-TROYcd NF-kB luciferase reporter, 4 h;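 active = compounds whose plate-normalised and pattern-corrected inhibition of the luciferase reporter signal at the single screening dose is 50% or more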
HIF-2a inh = HIF-2a inhibition. 786-0 RCC cells HIF-2a reporter, luciferase luminescence, overnight. inhibition, % at 18.8 µM. AID 624352. 0.72% of 360,000 active;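 active = inhibition of the luminescence signal of 40% or more relative to plate controls, in a single-dose primary screen at 18.75 µM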
CF NFkB inh = blocks PAF-induced NF-kB reporter in cystic fibrosis cells. 0.86% of 360,000 active. KKLEB NF-kB-GFP reporter, GFP fluorescence overnight. inhibition, % at 5 µM;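 active = at least 50% inhibition at 5 µM, scaled per plate between neutral and stimulator controls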;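 also: PAF is a Pseudomonas aeruginosa culture filtrate used as stimulus; plate controls were PAF-stimulated DMSO wells for no effect and unstimulated DMSO wells for full effect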
TWEAK-Fn14 inh = inhibitors of TWEAK-Fn14 interaction signaling. inhibition, % at 10 µM. TWEAK-stimulated Fn14 reporter cells, luciferase luminescence, 8 h. 2% of 360,000 active. AID 1159606; in the data active = inhibition above about 50%
Peg3 prom inh-2 = confirmation of Peg3 promoter inhibitors | HeLa PEG-Prom luciferase reporter, luminescence, overnight | AID 602417 | inhibition, % at 20 µM | 84% of 1,300 active | shares compounds with Peg3 prom inh-1;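 active = at 20 µM dose, 40% or more inhibition averaged across four replicates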
CF NFkB conf = confirmation of cystic fibrosis induced NF-kB inhibitors; shares compounds with CF NFkB inh; KKLEB CF airway cells, PAF-induced NF-kB-GFP fluorescence, overnight; inhibition, % at 5 µM; 64% of 1,300 active; AID 602472; in the data active = inhibition above about 40%;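 also: stimulus PAF is a Pseudomonas aeruginosa filtrate and not platelet activating factor; plate controls were DMSO wells with stimulus for no effect and unstimulated DMSO wells for full effect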
Mdm2 MdmX conf = Mdm2/MdmX (human) interaction inhibition, confirmed | inhibition, % at 8 µM | AID 504601 | SaOS-2 split-luciferase Mdm2/MdmX complementation, luminescence | 99% of 740 active | shares compounds with HIF-2a inh;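 active = mean inhibition of the luminescence signal across two replicates at or above 26 percent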
HIF-2a inh conf = HIF-2a inhibition, single concentration confirmation; shares compounds with HIF-2a inh; 786-0 RCC cells, HIF-2a luciferase reporter luminescence, overnight; inhibition, % at 18.8 µM; 56% of 1,800 active; AID 651580;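 active = mean inhibition across four replicates of at least 40 percent at the single tested concentration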
HIF-1a cs = inhibits HIF-1a reporter, a counter-screen for HIF-2a inhibitors; 72% of 1,800 active; shares compounds with HIF-2a inh; inhibition, % at 18.8 µM; MiaPaCa-2 HIF-1a luciferase reporter, desferoxamine, overnight;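 active = mean inhibition of the reporter signal across four replicates at the single tested dose of 50% or more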
* hit, by the source's call; / = no result given. An excerpt weighted towards active compounds, which were near 4% of everything screened.

SMILES	Peg3 prom inh-1	KKLEB tox	TROY NFkB inh	HIF-2a inh	CF NFkB inh	TWEAK-Fn14 inh	CF NFkB conf	others
CC(=O)N1N=C(c2c(O)n(C)c(=O)n(C)c2=O)CC1c1ccccc1 (stereo not drawn)	12	5	6	22	7	-2	/
COc1ccc(C(c2nnnn2-c2c(C)cccc2C)N2CCC(n3c(=O)[nH]c4ccccc43)CC2)cc1 (stereo not drawn)	59*	-12	14	-4	60*	10	-1	Peg3 prom inh-2=48*
COc1ccc(-n2nnnc2C(c2cccc(OC)c2OC)N2CCC(n3c(=O)[nH]c4ccccc43)CC2)cc1 (stereo not drawn)	55*	-23	33	10	84*	44	41*
CCC1=CCN(CCc2c(C)[nH]c3ccccc23)CC1	-5	3	9	5	-14	14	/
CN(C)C(CNC(=O)Cc1c(Cl)cccc1Cl)c1ccccc1 (stereo not drawn)	2	-12	-23	3	4	1	/
O=C1NC2C(=CC(O)C(O)C2O)c2cc3c(c(O)c21)OCO3 (stereo not drawn)	100*	-64*	84*	85*	89*	95*	/	Peg3 prom inh-2=98*;HIF-2a inh conf=84*;HIF-1a cs=106*
c1ccc(N2[C@@H]3CC[C@H]2c2ccncc2C3)cc1	/	/	/	7	/	/	/
CC1=CC(O)C(O)C2(C)C1CC1OC(=O)CC3C(C)C(O)C(=O)C2C13CO (stereo not drawn)	91*	12	4	46*	-16	11	/	Peg3 prom inh-2=20;HIF-2a inh conf=36;HIF-1a cs=-65
N#CC1c2ccccc2-n2nncc2CN1Cc1cc(Cl)cc(Cl)c1 (stereo not drawn)	96*	-50	91*	93*	90*	107*	116*	HIF-2a inh conf=98*;HIF-1a cs=107*
c1ccc(-c2cc(-c3ccccc3)[n+](-c3ccccc3)c(-c3ccccc3)c2)cc1	111*	-32	71*	8	29	86*	/	Peg3 prom inh-2=87*;Mdm2 MdmX conf=102*
COc1ccc(OC)c(N=Cc2c(O)n(Cc3ccccc3)c(=S)[nH]c2=O)c1	3	-1	-12	0	-6	-23	/
C=CC[C@@H](CC/C=C/C=C/CC/C=C\[C@@H]1CSC([C@@H]2C[C@@H]2C)=N1)OC	-10	-31	19	17	54*	11	48*
COc1cccc2c1C(=O)c1c(O)c3c(c(O)c1C2=O)CC(O)(C(C)=NO)CC3OC1CC(N)C(O)C(C)O1 (stereo not drawn)	99*	-12	8	-11	-254	6	/	Peg3 prom inh-2=99*
O=[N+]([O-])c1[nH]cnc1Br	2	-1	-5	4	20	-1	/
CC1CCCCN1CC(=O)c1ccc2cc[nH]c2c1 (stereo not drawn)	-12	-5	13	7	15	6	/
C=C1C(=O)OC2CC3(C)OC3C3OC3C3=CC(OC3=O)C12 (stereo not drawn)	96*	-34	-3	61*	88*	24	61*	HIF-2a inh conf=68*;HIF-1a cs=0
CCCCCC(=O)N[C@@H](c1ccccc1)[C@@H](O)C(=O)O[C@H]1C[C@@]2(O)[C@@H](OC(=O)c3ccccc3)C3[C@](C)(C(=O)[C@H](O)C(=C1C)C2(C)C)[C@@H](OC1OCC(O)C(O)C1O)C[C@H]1OC[C@@]31OC(C)=O (stereo partly drawn)	23	-8	5	10	7	14	/
CCCCn1nnnc1C(CCc1ccccc1)N1CCC2(CC1)C(=O)NCN2c1ccccc1 (stereo not drawn)	22	-11	14	-2	17	10	/
COc1ccc2nc3c(C)n(C)ccc-3c2c1	6	4	12	7	-25	25	/
COc1cc(C2c3cc4c(cc3CC3COC(=O)C32)OCO4)cc(OC)c1O (stereo not drawn)	-49	-30	14	20	54*	-17	71*
Nc1cc(Cl)cc(Cl)c1	3	16	6	6	-9	14	/
CCS(=O)(=O)CCSP(=O)(OC)OC	-5	-6	-5	-1	4	22	/
C=C1C(=O)OC2CC3(C)OC3CCC(C)=CC(OC(C)=O)C12 (stereo not drawn)	95*	2	52*	16	91*	76*	89*
CC1(C)CC(=O)CC(C)(C)N1O	-36	-2	-9	7	2	-2	/
O=C1NCN(c2ccccc2)C12CCN(C(c1cc3ccccc3o1)c1nnnn1-c1ccc3c(c1)OCCO3)CC2 (stereo not drawn)	24	-6	26	1	21	46	/
SMILES	Peg3 prom inh-1	KKLEB tox	TROY NFkB inh	HIF-2a inh	CF NFkB inh	TWEAK-Fn14 inh	CF NFkB conf	others
Cc1cccc(C)c1-n1nnnc1C(c1ccccc1OC(F)(F)F)N1CCC(n2c(=O)[nH]c3ccccc32)CC1 (stereo not drawn)	52*	-28	-9	-16	73*	33	0	Peg3 prom inh-2=68*
COc1ccc(C(c2nnnn2-c2c(C)cccc2C)N2CCC3(CC2)C(=O)NCN3c2ccccc2)cc1 (stereo not drawn)	42	-21	19	10	4	-46	/
COc1ccc(C[C@H]2NC[C@H](O)[C@H]2OC(C)=O)cc1	94*	-45	82*	91*	88*	97*	116*
COc1cc2c(c(OC)c1OC)-c1ccc(O)cc1C(NC(C)=O)CC2 (stereo not drawn)	-38	-18	6	13	67*	-41	88*
COc1ccc(-n2nnnc2C(c2cccs2)N2CCC(n3c(=O)[nH]c4ccccc43)CC2)cc1 (stereo not drawn)	71*	-18	31	-23	79*	31	97*
O=c1[nH]c2ccccc2n1C1CCN(C(c2cccc3ccccc23)c2nnnn2Cc2ccccc2)CC1 (stereo not drawn)	81*	-48	36	-35	86*	53*	105*
